Assay [1] can be described thus: TOX21_p53_BLA_p2_viability: Viability Assessment in the Tox21 HCT-116 p53 Agonism Beta-lactamase Assay, Phase 2 (AID 2283591).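 Also: actives lower the ATP signal meaning cytotoxicity.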 The procedure, abridged: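 HCT116 p53-bla cells, 4000/well, dosed after 5 h plating (217-fold dilution of DMSO stocks) and incubated 16 h at 37C. Viability taken as cellular ATP by CellTiter-Glo luminescence after 30 min RT; signal loss marks cytotoxicity.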

Assay [2] deals with Cellular tumor antigen p53 (Homo sapiens) (UniProt P04637). The assay is described as follows: TOX21_p53_BLA_p2_ratio: Tox21 HCT-116 p53 Agonism Beta-lactamase Assay, Ratio, Phase 2 (AID 2283592). In outline:
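An inducible beta-lactamase reporter in HCT116 cells signals p53 pathway activation. After 16 h chemical exposure at 37C, cells load CCF4-AM substrate for 2 h at room temperature; activity is the cleaved/uncleaved emission ratio relative to DMSO.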

Assay [3] can be described thus: TOX21_p53_BLA_p3_viability: Viability Assessment in the Tox21 HCT-116 p53 Agonism Beta-lactamase Assay, Phase 3 (AID 2283593).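 Also: cells exposed to compound for 16 h before reading.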 The procedure, abridged: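 HCT116 cells, 4000/well, dosed 5 h after plating by pin transfer (217-fold dilution from DMSO stock) and incubated 16 h at 37C, 5% CO2. Viability read as ATP luminescence with CellTiter-Glo after 30 min at room temperature.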

Assay [4] concerns the target Cellular tumor antigen p53 (Homo sapiens) (UniProt P04637). The assay is described as follows: TOX21_p53_BLA_p3_ratio: Tox21 HCT-116 p53 Agonism Beta-lactamase Assay, Ratio, Phase 3 (AID 2283596). In outline: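 HCT116 p53-bla cells (4000/well) given compound in DMSO (217-fold dilution) after 5 h, incubated 16 h at 37C. CCF4-AM substrate 2 h at room temperature; 460/530 nm emission ratio, gain fitted against DMSO.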

Assay [5] can be described thus: TOX21_p53_BLA_p4_viability: Viability Assessment in the Tox21 HCT-116 p53 Agonism Beta-lactamase Assay, Phase 4 (AID 2283597).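 Also: hits lower the luminescence signal meaning cytotoxicity.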 In outline: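 Compound exposure of HCT116 cells lasts 16 h at 37C, 5% CO2, with DMSO stocks diluted 217-fold. Cellular ATP is then quantified by CellTiter-Glo luminescence after 30 min at room temperature.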
The target of assay [6] is Cellular tumor antigen p53 (Homo sapiens) (UniProt P04637). Description: TOX21_p53_BLA_p5_ratio: Tox21 HCT-116 p53 Agonism Beta-lactamase Assay, Ratio, Phase 5 (AID 2283599). In outline: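 HCT-116 p53-bla cells (4000/well) plated 5 h, dosed with compound (217-fold DMSO dilution) for 16 h at 37 C; CCF4-AM substrate 2 h at room temperature. Activity is the 460/530 nm emission ratio (405 nm excitation), fitted in gain-of-signal direction versus DMSO.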

A short description of assay [7]: TOX21_p53_BLA_p5_viability: Viability Assessment in the Tox21 HCT-116 p53 Agonism Beta-lactamase Assay, Phase 5 (AID 2283600). In outline:
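Counter-readout for cytotoxicity: ATP-dependent luminescence from CellTiter-Glo, read in the beta-lactamase wells after 30 min at RT, following a 16 h compound exposure at 37C.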

Assay [8] has as its target Cellular tumor antigen p53 (Homo sapiens) (UniProt P04637). The assay is described as follows: TOX21_p53_BLA_p4_ratio: Tox21 HCT-116 p53 Agonism Beta-lactamase Assay, Ratio, Phase 4 (AID 2283601). In outline: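 HCT-116 p53 beta-lactamase reporter cells (4000/well) preincubated 5 h, then compound (217-fold dilution of DMSO stock) for 16 h at 37C. CCF4-AM substrate added 2 h at room temperature; 460/530 nm emission ratio fitted upward versus DMSO.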

The nature of assay [9]: ATG_XTT_Cytotoxicity: Cytotoxicity Assessment in the Attagene TRANS-FACTORIAL HepG2 Assay (AID 2283584). In outline: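 Transfect HepG2 with GAL4-UAS reporter units, dose compound, incubate 24 h, then measure viable cell number by XTT. Fit concentration response against DMSO baseline.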

Inconclusive results are not listed. The source holds several records for some structures; these can differ, active in one and inactive in another. Active and inactive are the calls of the source. The calls were made as follows: active = hit-call score of the fitted dose curve at least 0.9, where 1 is the maximum; inconclusive = response in the unintended direction; inactive = score below 0.9.

Chain of Cellular tumor antigen p53 (Homo sapiens) (P04637 whole entry, looked up): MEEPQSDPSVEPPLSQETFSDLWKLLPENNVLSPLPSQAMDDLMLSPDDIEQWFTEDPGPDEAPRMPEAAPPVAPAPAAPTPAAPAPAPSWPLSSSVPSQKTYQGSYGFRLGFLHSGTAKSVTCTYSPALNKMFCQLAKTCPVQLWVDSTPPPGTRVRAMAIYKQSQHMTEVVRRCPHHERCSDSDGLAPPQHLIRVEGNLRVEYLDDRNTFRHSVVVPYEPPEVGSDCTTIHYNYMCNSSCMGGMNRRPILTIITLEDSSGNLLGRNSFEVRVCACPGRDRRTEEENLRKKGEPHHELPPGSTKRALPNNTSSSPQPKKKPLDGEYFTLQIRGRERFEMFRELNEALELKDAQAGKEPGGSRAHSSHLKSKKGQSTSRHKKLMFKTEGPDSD

For `CCC(=O)OC(C)(C)C1CC=C(C)CC1` (stereo not given), the molecule was classed as inactive in [1], in assay [2], in assay [3], in assay [4], in [5] and in assay [6]. The molecule was classed as inactive in assay [7] and in assay [8].
On to `CC1=CC[C@@H]2C[C@H]1C2(C)C`, for which the result in assay [9] and in assay [3] was inactive.
In the case of `CC/C=C\CCOC(C)OCC` (stereo not given), the call in assay [9], in assay [2], in [4] and in [6] was inactive.
Turning to `CN(C)CCCNCCCN(C)C`, the outcome in assay [1], in assay [2], in assay [3], in assay [4], in assay [5] and in assay [6] was inactive. For the same molecule, the call in [7] and in assay [8] was inactive.
As a reminder, the AC50 is the midpoint of the concentration-response curve, whichever way the signal moves. As to `CCC(C)COC(=O)CC(C)C` (stereo not given), the molecule was called inactive in [1], in [2], in assay [3], in [4], in assay [6] and in [7]. Also, in [8], the outcome was inactive. Further, the AC50 in [5] is 46.1 µM (active).
Take `CCCCCCCCCCCCS`: the result in [1], in assay [2], in assay [3], in assay [4], in assay [5] and in assay [6] was inactive. The molecule was called inactive in [7] and in assay [8].
On to `ClCCOCCOCCCl`, for which the result in assay [9], in assay [2], in [4], in assay [6], in [7] and in assay [8] was inactive.
In the case of `CCCCCCCCCOS(=O)(=O)O`, the molecule was classed as inactive in assay [9], in [2], in assay [4], in [5], in assay [6] and in [7]. Also, the result in assay [8] was inactive.
For the molecule `CC/C=C\CCCCO`, the result in [9], in assay [2], in [6], in [7] and in [8] was inactive.
On to `CC(CO)c1ccccc1` (stereo not given), for which the molecule was called inactive in [1], in assay [2], in assay [3], in assay [4], in assay [5] and in assay [6]. Besides, the molecule was classed as inactive in assay [7] and in [8].
With `CC(C)(O)CCc1ccccc1`, the molecule was classed as inactive in [9], in [2], in assay [4], in assay [6] and in assay [8].
For the molecule `CC(=O)c1ccc2ccccc2c1`, the molecule was called inactive in [9], in [2], in assay [5], in assay [6], in assay [7] and in assay [8].
In the case of `CC(C)Cc1ccc(C(C)C(=O)O)cc1` (stereo not given), the outcome in assay [1], in assay [2], in [3], in assay [4], in assay [5] and in assay [6] was inactive. The outcome in assay [7] was inactive.
In the case of `CCCO`, the call in assay [9], in assay [2], in assay [4], in [5], in assay [6] and in [7] was inactive.
Turning to `CCCC(O)C(CC)CO` (stereo not given), the call in assay [1], in assay [2], in assay [3], in [4], in [5] and in assay [6] was inactive. Also, the call in assay [7] and in assay [8] was inactive.
As for `OCCCO`, the molecule was called inactive in assay [9], in assay [6], in [7] and in assay [8].
As to `CCCO[Si](OCCC)(OCCC)OCCC`, the outcome in assay [9], in assay [3], in assay [5], in [7] and in assay [8] was inactive.
For the molecule `CC(=O)C1=C(C)[C@@H]2C[C@@]3(C1)[C@H](C)CC[C@H]3C2(C)C`, the molecule was called inactive in assay [9], in assay [3], in [4], in assay [6], in assay [7] and in assay [8].
For the molecule `CC(C)(CO)CO`, the result in assay [1], in [2], in assay [3], in assay [4], in [5] and in [6] was inactive. Moreover, the molecule was classed as inactive in assay [7] and in assay [8].
For `CC1(C)CC(=O)CC(C)(C)N1`, the molecule was called inactive in assay [9], in [2], in assay [4], in assay [5], in [6] and in assay [8].
For `CCC(C)C1CCCCC1=O` (stereo not given), the result in [9], in [2] and in assay [7] was inactive.
With `CCCCCCCCCCOC(=O)c1ccccc1C(=O)OCCCCCCCC`, the molecule was called inactive in [9], in assay [5] and in [6].
As to `NCCN1CCNCC1`, the result in [1], in [2], in assay [3], in assay [4], in assay [5] and in [6] was inactive. Besides, the call in [7] and in assay [8] was inactive. For the same molecule, the AC50 in assay [2] is 0.000307 µM (active).
In the case of `CC(=O)CC(C)(C)C1CCCCC1`, the result in assay [9], in assay [2], in assay [4], in assay [5], in assay [6] and in assay [7] was inactive. In addition, in assay [8], the result was inactive.
For the molecule `COc1ccc(C(C)=O)cc1`, the molecule was classed as inactive in assay [9], in assay [2], in assay [6], in [7] and in [8].
As for `C/C=C(\C)C(=O)OC/C=C(\C)CCC=C(C)C`, the molecule was called inactive in [9], in [2], in assay [4], in assay [6] and in assay [8].
`O=C(Nc1cccc(Cl)c1)OCC#CCCl`: the AC50 is 67.5 µM (active) in assay [1]; 19.9 µM (active) in assay [2]; 69.2 µM (active) in assay [3]; 13.4 µM (active) in assay [4]; 56.1 µM (active) in assay [5]; 14.1 µM (active) in [6]. Besides, in [8], the AC50 was 19.6 µM (active). The molecule was classed as inactive in assay [7].
As to `CC(=O)CCc1ccc(O)cc1`, the molecule was classed as inactive in assay [9], in assay [2], in assay [4], in [5], in assay [6] and in assay [7]. Also, the outcome in [8] was inactive.
Turning to `CC(=O)Oc1c(C)c(C)c2c(c1C)CC[C@@](C)(CCC[C@H](C)CCC[C@H](C)CCCC(C)C)O2`, the molecule was classed as inactive in assay [1], in [2], in assay [3], in [4], in [5] and in assay [6]. Also, the molecule was called inactive in assay [7] and in assay [8].
Consider `O=C(O)c1ccco1`, for which the outcome in [1], in assay [2], in [3], in [4], in assay [6] and in assay [7] was inactive.
Regarding `CCCc1ccc(N)cc1`, the call in assay [9], in assay [2], in assay [4], in assay [5], in assay [6] and in assay [8] was inactive.
Turning to `CC(C)(O)C(=O)c1ccc(OCCO)cc1`, the molecule was called inactive in [9], in assay [2], in assay [4], in assay [6] and in assay [7].
On to `CCCCCCCC(=O)N(C)C`, for which the molecule was called inactive in assay [1], in [2], in assay [3], in [4], in assay [6] and in assay [7]. The result in assay [8] was inactive.
As to `CN(C)C`, the outcome in [9], in [2], in assay [3], in [6], in assay [7] and in assay [8] was inactive.

The values above are taken from PubChem BioAssay (EPA / NIEHS).
